The values below come from PubChem BioAssay.

Calls of active or inactive are those of the source.

In assay [1] the test system is Human papillomavirus type 1a protein E7 (residues 44-93). The assay is described as follows: small molecules binding HPV E7 44-93 – biochemical, small-molecule microarray, residues 44-93, 635 nm fluorescence, primary screen (AID 1108).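 Further: E7 fragment applied at 1 µg/mL in TBST for 1 h at 4 C; score combines spot fluorescence with its signal to noise ratio.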 To be noted: fluorescence 635 nm, higher = more signal.
Assay [2] in a line: hepatitis C replication reporter changes, two-sided – Huh7 cells, luciferase reporter, HCV replication inhibitor project, primary screen (AID 1109).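 Further: huh7 hepatoma cells harbouring a luciferase neomycin HCV replicon reporter; luciferase luminescence as measure of HCV replicon replication; test concentration not given here.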 To be noted: Huh7 HCV replicon luciferase reporter, 48 h; higher = more signal.
Assay [3] has as its target Left-right determination factor 2 (Homo sapiens) (UniProt O00292). Description: small molecules binding LEFTY2 protein – biochemical, small-molecule microarray, 635 nm fluorescence scan, primary screen (AID 1110). To be noted: higher = more signal.
Assay [4] addresses Calmodulin-1 (Homo sapiens) (UniProt P0DP23). Description: small molecules binding calmodulin-1 with EGTA – biochemical, small-molecule microarray, Cy5-labelled CALM1, profiling panel (AID 1111).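 Further: labelled calmodulin applied in Tris saline Tween buffer holding calcium plus EGTA and DTT.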 To be noted: Cy5-CALM1 binding fluorescence, higher = more signal.
Assay [5] has the same target. Description: small molecules binding Ca-loaded calmodulin-1 – biochemical, small-molecule microarray, Cy5-labelled CALM1, plus calcium, artefact control for SMM control-protein annotation, profiling panel (AID 1112).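 Further: score merges spot fluorescence with signal to noise from triplicate slides.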 Particulars: Cy5-CALM1 binding fluorescence, higher = more signal.
Assay [6] can be described thus: probe aWnt5a binding to arrayed compounds – biochemical, biotinylated probe, 635/667 nm fluorescence, primary screen (AID 1113).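 Further: score merges 667 nm fluorescence intensity with signal-to-noise per printed feature.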 To be noted: small-molecule microarray, higher = more signal.
Assay [7] can be described thus: probe aShh binding to arrayed compounds – biochemical, biotinylated probe, 635/667 nm fluorescence, primary screen (AID 1114).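 Further: probe is biotin-labelled aShh protein from a stem cell growth factor screen; measures binding of labelled protein to compounds printed on the slide; score merges feature fluorescence at 667 nm with signal-to-noise.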 To be noted: small-molecule microarray, higher = more signal.
Assay [8] is described as follows: probe aNog binding to arrayed compounds – biochemical, biotinylated probe, 635/667 nm fluorescence, primary screen (AID 1115).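 Further: probe is biotinylated aNog protein used at 0.15 µg/mL for 1 h at 4 C; z-score combines 667 nm fluorescence of each spot with its signal to noise.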 To be noted: small-molecule microarray, higher = more signal.
Assay [9] has as its target Torsin-1A-interacting protein 1 (Homo sapiens) (UniProt Q5JTV8). Description: compound microarray binding of lysate hLAP1 – cell lysate, small-molecule microarray, COS7 lysate, 635/667 nm fluorescence, primary screen (AID 1116). To be noted: 635 nm fluorescence, higher = more signal.
Assay [10] has as its target Alpha-bungarotoxin (Bungarus multicinctus) (UniProt P60615). Description: compounds binding labelled alpha-BTX control protein – biochemical, small-molecule microarray, Alexa647 label, 635/667 nm fluorescence, artefact control for SMM control protein annotation, profiling panel (AID 1117). Particulars: alpha-BTX-A647 binding fluorescence, higher = more signal.
For a further assay, the target named is Albumin (Bos taurus) (UniProt P02769). The assay is described as follows: compounds binding labelled BSA control protein – biochemical, small-molecule microarray, Alexa647 label, 635/667 nm fluorescence, artefact control for SMM control protein annotation, profiling panel (AID 1118).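 Further: score merges 667 nm emission intensity and signal-to-noise per printed compound spot.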 To be noted: BSA-A647 binding, fluorescence 635 nm, higher = more signal.
Albumin (Bos taurus), sequence (P02769 whole entry, looked up): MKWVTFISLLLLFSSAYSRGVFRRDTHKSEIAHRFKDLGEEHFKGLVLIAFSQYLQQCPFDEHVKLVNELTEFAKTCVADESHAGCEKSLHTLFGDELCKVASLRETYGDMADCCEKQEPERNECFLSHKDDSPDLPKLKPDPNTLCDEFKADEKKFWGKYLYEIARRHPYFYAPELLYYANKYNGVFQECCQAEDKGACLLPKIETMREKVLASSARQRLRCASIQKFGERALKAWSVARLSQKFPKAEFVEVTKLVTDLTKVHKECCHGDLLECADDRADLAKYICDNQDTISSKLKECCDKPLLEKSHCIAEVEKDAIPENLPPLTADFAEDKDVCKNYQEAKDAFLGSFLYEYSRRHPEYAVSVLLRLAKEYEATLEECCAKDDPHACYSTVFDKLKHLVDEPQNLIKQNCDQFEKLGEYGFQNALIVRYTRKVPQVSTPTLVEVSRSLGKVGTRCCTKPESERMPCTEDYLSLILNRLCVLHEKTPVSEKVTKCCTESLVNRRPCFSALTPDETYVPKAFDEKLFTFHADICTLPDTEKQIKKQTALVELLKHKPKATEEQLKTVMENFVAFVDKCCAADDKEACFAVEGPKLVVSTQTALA
The nature of assay [11]: probe aXIP binding to arrayed compounds – biochemical, NeuroSMM set, 635/667 nm fluorescence, primary screen (AID 1119).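 Further: probe is the protein aXip251-270 applied at 1 µg/mL to compound-printed slides; binding of probe to printed compounds measured as 667 nm fluorescence plus signal to noise.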 To be noted: small-molecule microarray, higher = more signal, called active from +8 up or from −8 down.
A short description of assay [12]: probe aNOTCH3 binding on compound microarray – biochemical, small-molecule microarray, 635/667 nm fluorescence, primary screen (AID 1120).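 Further: probe is a biotin-tagged antibody raised against NOTCH3 rather than NOTCH3 protein; score merges spot fluorescence near 667 nm with spot signal to noise.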 To be noted: higher = more signal.
Assay [13] is described as follows: probe aNOTCH2 binding on compound microarray – biochemical, small-molecule microarray, 635/667 nm fluorescence, primary screen (AID 1121).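 Further: score merges feature fluorescence read at 667 nm with its signal to noise.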 Particulars: higher = more signal.
Assay [14] deals with Carbonic anhydrase 2 (Homo sapiens) (UniProt P00918). The assay is described as follows: compounds binding carbonic anhydrase 2 – biochemical, small-molecule microarray, Alexa647-labelled CAII, profiling panel (AID 1122). To be noted: CAII-A647 binding fluorescence, higher = more signal.
A short description of assay [15]: COS7 lysate on small-molecule microarray, probe aHis, 635 nm (AID 1123).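 Further: z-score combines 667nm fluorescence intensity with signal-to-noise per printed compound spot.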 Particulars: COS7 cell lysate, fluorescence, higher = more signal.
A short description of assay [16]: probe aLAP1 signal on lysate-treated microarray – cell lysate, small-molecule microarray, COS7 lysate, primary screen (AID 1124).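 Further: lysate comes from COS7 cells expressing LAP1 and is applied at 0.3 µg/mL; score merges spot fluorescence near 667 nm with signal-to-noise over triplicate slides.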 Particulars: probe aLAP1, fluorescence, higher = more signal.
A further assay concerns Sam68 (KHDRBS1). The assay is described as follows: compounds binding KHDRBS1 protein – biochemical, small-molecule microarray, 635 nm fluorescence, primary screen (AID 1125).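 Further: score merges 667 nm channel intensity with signal to noise over triplicate slides.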 Particulars: higher = more signal.
Assay [17] concerns Chordin-like protein 2 (CHRDL2). Description: compounds binding chordin-like 2 – biochemical, small-molecule microarray, 635 nm fluorescence, primary screen (AID 1126).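 Further: printed compound slides probed with Chrdl2 protein at 4 µg/mL for 1 h at 4 C; score merges 667 nm emission intensity with signal to noise over three replicate slides.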 To be noted: fluorescence 635 nm, higher = more signal.
Assay [18] addresses Concanavalin-A (Canavalia ensiformis) (UniProt P02866). The assay is described as follows: compounds binding concanavalin A lectin – biochemical, small-molecule microarray, Alexa647 label, 635 nm, artefact control for SMM control protein annotation, primary screen (AID 1127).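 Further: z combines 667 nm emission intensity with signal-to-noise across three replicate slides.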 Particulars: ConA-A647 binding fluorescence, higher = more signal.

Concanavalin-A (Canavalia ensiformis), sequence (P02866 whole entry, looked up): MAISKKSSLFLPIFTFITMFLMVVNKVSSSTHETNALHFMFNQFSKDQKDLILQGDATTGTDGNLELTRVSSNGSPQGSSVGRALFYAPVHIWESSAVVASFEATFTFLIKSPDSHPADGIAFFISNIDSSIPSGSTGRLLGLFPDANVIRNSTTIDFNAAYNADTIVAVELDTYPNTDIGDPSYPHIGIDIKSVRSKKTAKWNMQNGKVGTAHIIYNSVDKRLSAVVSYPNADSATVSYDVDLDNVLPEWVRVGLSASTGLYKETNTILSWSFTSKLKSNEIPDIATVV
Torsin-1A-interacting protein 1 (Homo sapiens), sequence (Q5JTV8 whole entry, looked up): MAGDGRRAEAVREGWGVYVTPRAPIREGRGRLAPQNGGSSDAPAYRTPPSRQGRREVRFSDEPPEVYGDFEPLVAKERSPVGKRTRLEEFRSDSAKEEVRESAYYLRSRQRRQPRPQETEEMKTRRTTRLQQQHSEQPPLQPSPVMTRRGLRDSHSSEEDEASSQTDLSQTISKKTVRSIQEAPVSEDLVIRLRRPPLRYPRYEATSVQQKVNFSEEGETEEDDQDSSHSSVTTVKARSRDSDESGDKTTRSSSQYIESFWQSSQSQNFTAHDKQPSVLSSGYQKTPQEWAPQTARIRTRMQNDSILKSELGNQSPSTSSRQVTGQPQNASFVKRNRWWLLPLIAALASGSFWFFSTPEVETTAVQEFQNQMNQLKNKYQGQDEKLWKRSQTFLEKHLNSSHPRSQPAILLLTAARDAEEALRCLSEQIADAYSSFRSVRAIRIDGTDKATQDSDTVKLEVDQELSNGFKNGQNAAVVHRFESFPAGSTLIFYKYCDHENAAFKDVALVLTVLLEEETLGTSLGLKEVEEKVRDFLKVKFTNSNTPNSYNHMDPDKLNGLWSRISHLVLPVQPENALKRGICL
Left-right determination factor 2 (Homo sapiens), sequence (O00292 whole entry, looked up): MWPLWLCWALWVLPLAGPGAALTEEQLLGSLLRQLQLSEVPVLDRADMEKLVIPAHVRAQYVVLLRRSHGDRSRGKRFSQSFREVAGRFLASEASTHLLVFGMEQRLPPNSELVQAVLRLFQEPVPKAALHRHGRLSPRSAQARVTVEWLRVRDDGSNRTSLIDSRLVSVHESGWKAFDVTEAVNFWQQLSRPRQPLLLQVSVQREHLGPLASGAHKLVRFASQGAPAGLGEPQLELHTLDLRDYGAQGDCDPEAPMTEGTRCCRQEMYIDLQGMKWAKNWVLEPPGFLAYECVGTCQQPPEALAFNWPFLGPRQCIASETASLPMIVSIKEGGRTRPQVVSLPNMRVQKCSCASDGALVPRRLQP
Alpha-bungarotoxin (Bungarus multicinctus), sequence (P60615 whole entry, looked up): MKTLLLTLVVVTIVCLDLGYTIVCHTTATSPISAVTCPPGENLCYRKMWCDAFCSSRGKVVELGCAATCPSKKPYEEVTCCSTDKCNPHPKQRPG

In the case of `COCCOC(=O)N1C(=O)[C@@]2(c3ccccc31)[C@H](C(N)=O)[C@H]1C(=O)O[C@H](c3ccccc3)[C@H](c3ccccc3)N1[C@@H]2c1ccc(OCCO)cc1`, the composite z-score in assay [1] was 1.45; in assay [3], 0.234; in assay [4], 0.68; in assay [5], -0.183; in [6], -0.063; in assay [7], 0.0723. In addition, the composite z-score in assay [8] was -0.0161; in assay [9] it was 0.905; in assay [10] it was 1.37; in the assay with Albumin (Bos taurus), 0.787; in assay [12] it was -0.0055; in [13], -0.123. The composite z-score is 0.508 in assay [14]; 1.74 in assay [15]; 0.103 in assay [16]; 1.31 in the assay with Sam68 (KHDRBS1); 0.33 in assay [17]; 1.15 in assay [18]. Also, the z-score in assay [2] was -1.09. In assay [11], the composite Z-score is 1.32 (inactive).

As to `COCCOC(=O)N1C(=O)[C@@]2(c3cc(C#CC4(O)CCCCCC4)ccc31)[C@H](c1ccc(OCCO)cc1)N1[C@H](c3ccccc3)[C@H](c3ccccc3)OC(=O)[C@H]1[C@@H]2C(N)=O`, the composite z-score in assay [1] was 0.448; in assay [3], 0.547; in assay [4] it was 1.04; in assay [5], -0.111; in [6] it was -0.0472; in [7], 0.199. Also, the composite z-score in assay [8] was 0.53; in assay [9], 1.73; in [10], 1.9; in the assay with Albumin (Bos taurus) it was 0.119; in assay [12] it was 0.0876; in assay [13], -0.0907. Further, the composite z-score in [14] amounted to 0.3; in assay [15], 0.615; in assay [16] it was 0.519; with Sam68 (KHDRBS1) it was 1.3; in assay [17], 0.986; in assay [18], 1.17. Besides, the z-score in [2] is -2.2. Besides, the composite Z-score in assay [11] is 0.189 (inactive).

Consider `C=CC[C@]1(C(=O)NCc2ccccc2)COC(c2ccc(OCCCO)cc2)=N1`, for which the composite z-score is -0.298 in assay [1]; -1 in assay [3]; 0.388 in assay [4]; -0.733 in assay [5]; 0.0293 in assay [6]; 0.0982 in [7]. Besides, the composite z-score in [8] stood at 0.54; in assay [9] it was 3.03; in [10] it was 3.83; with Albumin (Bos taurus), 0.981; in assay [12] it was 0.0789; in [13], 0.114. The composite z-score in assay [14] is 0.84; in assay [15], 2.75; in assay [16], 1.46; in the assay on Sam68 (KHDRBS1) it was -0.297; in [17], -0.623; in assay [18], -0.507. In addition, the z-score in assay [2] was -1.65. The composite Z-score in assay [11] is 3.11 (inactive).

As to `C/C=C/CN(C(=O)C#Cc1ccccc1)[C@H](CO[Si](C)(C)C(C)(C)C)c1ccccc1`, the composite z-score in assay [1] was 0.0833; in assay [3], -0.594; in assay [4] it was -0.855; in assay [5], -1.76; in assay [6], -0.286; in assay [7], -0.372. Also, the composite z-score was -0.338 in assay [8]; -0.721 in assay [9]; -2.16 in assay [10]; -0.907 in the assay with Albumin (Bos taurus); -0.384 in assay [12]; -0.22 in [13]. The composite z-score in [14] is 0.599; in assay [15], 0.043; in [16], -0.155; in the assay with Sam68 (KHDRBS1) it was 0.248; in assay [17] it was -0.553; in assay [18], -1.17. The z-score in assay [2] was -0.944. For the same compound, the composite Z-score in [11] is -0.357 (inactive).

For the compound `C=CCOC(=O)[C@H]1[C@@H]2C(=O)O[C@@H](c3ccccc3)[C@@H](c3ccccc3)N2[C@@H](c2ccc(OCCOC(=O)[C@H]3C[C@H]4C(=O)NCC(=O)N4[C@H]3c3ccc(O)cc3)cc2)[C@]12C(=O)Nc1ccc(I)cc12`, the composite z-score in [1] is 0.429; in [3] it was 0.788; in assay [4] it was 0.275; in [5] it was 0.295; in assay [6] it was -0.1; in assay [7], -0.367. Moreover, the composite z-score in [8] is -0.158; in assay [9], 0.365; in [10], -0.303; with Albumin (Bos taurus), 0.163; in [12], -0.0647; in assay [13], -0.104. Also, the composite z-score in assay [14] is 0.0742; in assay [15], 0.737; in [16], 0.0174; in the assay on Sam68 (KHDRBS1) it was 0.503; in [17] it was 0.677; in assay [18], 1.13. Also, the z-score in assay [2] is -1.58. Also, in assay [11], the composite Z-score is -0.0149 (inactive).

On to `[N-]=[N+]=NCc1ccccc1C[C@]1(C(=O)N2CCOCC2)N=C(c2ccc(OCCCO)cc2)O[C@H]1c1ccccc1CN=[N+]=[N-]`, for which the composite z-score in assay [1] was 0.344; in assay [3] it was -0.0716; in assay [4], 2.49; in [5], 1.28; in assay [6], 0.653; in [7], 0.564. For the same compound, the composite z-score in [8] was found to be 0.967; in [9], 2.79; in [10] it was 2.74; with Albumin (Bos taurus), 0.954; in [12] it was 0.598; in assay [13] it was 0.502. The composite z-score in assay [14] is 0.802; in assay [15] it was 3.34; in [16], 0.853; with Sam68 (KHDRBS1), 1.3; in assay [17], -0.655; in [18], 1.14. Moreover, in [2], the z-score was -2.48. For the same compound, the composite Z-score in assay [11] is -0.161 (inactive).

For the compound `COCC(=C=CC[C@@H](O)c1ccc(OCCO)cc1)C[C@@H](O)COCc1ccccc1`, the composite z-score in assay [1] stood at 1.39; in assay [3] it was 1; in assay [4], 0.0268; in [5] it was 0.473; in assay [6] it was 0.0559; in assay [7], 0.0611. Also, the composite z-score in assay [8] is 0.629; in [9], 0.319; in [10], 0.0353; with Albumin (Bos taurus), 0.769; in assay [12] it was 0.0528; in [13], -0.0796. Further, the composite z-score is 0.805 in [14]; 2.3 in assay [15]; 0.686 in assay [16]; 1.28 with Sam68 (KHDRBS1); 0.0466 in [17]; 0.547 in [18]. Moreover, the z-score in assay [2] is -1.08. Besides, the composite Z-score in [11] is -0.727 (inactive).

Turning to `NCCCC[C@@H]1NC(=O)[C@H]2C[C@@H](C(=O)NCc3ccc(F)cc3)[C@@H](c3cccc(OCCO)c3)N2C1=O`, the composite z-score in [1] is 1.43; in assay [3] it was 1.13; in assay [4], 0.986; in [5] it was -0.75; in [6] it was 0.0077; in [7] it was -0.0119. Besides, the composite z-score is 0.127 in assay [8]; 1.92 in assay [9]; 0.538 in [10]; -0.364 in the assay with Albumin (Bos taurus); 0.156 in assay [12]; -0.0995 in assay [13]. The composite z-score in assay [14] amounted to 0.549; in [15], 1.46; in assay [16] it was 0.251; in the assay on Sam68 (KHDRBS1) it was 1.3; in assay [17], 1.47; in assay [18], 0.701. Further, the z-score in [2] is -2.1. For the same compound, the composite Z-score in assay [11] is 0.125 (inactive).
